Only some compounds are listed: those with a hit (about 2.9% of all), similar ones and a draw of the others.
Peg3 promoter: Peg3 promoter activity inhibition. HeLa PEG-Prom luciferase reporter, luminescence, overnight. inhibition, % at 20 µM. hit rate 1.7% among 360,000. AID 588405;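 active means inhibition of at least 50% at 20 µM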
KKLEB cytotox: CF airway cell cytotoxicity counter-screen | KKLEB CF airway cells viability, ATPlite luminescence, overnight; stronger effect = lower value; cells stimulated with P. aeruginosa culture filtrate | activity change (cytotoxicity), % at 5 µM | hit rate 0.36% among 360,000;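 active means corrected activity change at or below -50% at 5 µM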
TRPM1 prom inh: reduces MITF-dependent TRPM1 promoter luciferase signal | SK-MEL-5 TRPM1 promoter luciferase, 24 h | inhibition, % at 12.5 µM | hit rate 0.83% among 330,000 | AID 488899;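 active means mean inhibition across replicates of 60% or more, whatever share of single replicates reaches that level; inconclusive means some that reach 60%, reason not given; inactive means mean inhibition across replicates below 60%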
Shn3 inh set2: inhibitors of Schnurri-3 3'UTR reporter in osteoblasts; Clone20 osteoblast Shn3 3'UTR firefly luciferase, 24 h; inhibition, % at 12.5 µM; hit rate 0.52% among 360,000; AID 588674;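 active means mean inhibition of at least 75% with every replicate also reaching 75%; inconclusive means mean inhibition at least 75% but some replicate below; inactive means mean inhibition below 75%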
CF NFkB inh: cystic fibrosis NF-kB activation inhibition. KKLEB NF-kB-GFP reporter, PAF-induced, GFP fluorescence overnight. inhibition, % at 5 µM. hit rate 0.86% among 360,000;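 active means at least 50% inhibition at 5 µM, scaled per plate between neutral and stimulator controls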;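 further: PAF is a Pseudomonas aeruginosa culture filtrate used as stimulus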
LMP1 NFkB inh: reduces LMP1-driven NF-kappaB luciferase signal. LMP1-induced NF-kappaB luciferase reporter cells, luminescence. inhibition, % at 12.5 µM. AID 504558. hit rate 0.69% among 350,000; in the data active means inhibition above about 41%; inconclusive means no clear call, values can overlap the other calls
Large screens that a line does not name were inactive.

O=C(O)c1cc(N/N=C/c2ccc3c(c2)OCO3)ccc1Cl	none
Cc1ccc(/C=C2\SC(=S)N(CCC(=O)N3CCCCC3)C2=O)cc1	none
N#C/C(=N\Nc1cccc([N+](=O)[O-])c1)C(=O)c1ccc(Br)cc1	KKLEB cytotox -54.8, CF NFkB inh 51.3
COc1ccc(/C=C/C(=O)c2cc(F)ccc2OC(=O)c2ccc(OC)c(OC)c2)cc1OC	none
COc1ccc(-c2ccc3c(c2)S(=O)(=O)c2cccc(C(=O)NCc4ccccc4Cl)c2C3=O)cc1OC	none
O=C(Nc1ccncc1)C1COc2ccccc2O1 (stereo not drawn)	none
Cn1cnc([N+](=O)[O-])c1S(=O)(=O)Oc1cccc2ccccc12	Peg3 promoter 105, KKLEB cytotox -79, TRPM1 prom inh 93, Shn3 inh set2 97, CF NFkB inh 86
Cc1cc(C(=O)N/N=C/c2ccc(-c3ccc([N+](=O)[O-])cc3C)o2)n[nH]1	none
CCOC(=O)C1=C(CSc2nc3ccccc3s2)NC(=O)NC1c1ccc(OC)cc1 (stereo not drawn)	Peg3 promoter 64
Cc1cccc(NC(=O)CSc2cc(C(=O)c3nccn3C)c3ccccc3n2)c1	KKLEB cytotox -54
Cc1c(C(=O)NCc2ccc(C(F)(F)F)cc2)sc(=O)n1Cc1ccc(S(=O)(=O)N(C)C)cc1	none (no result: TRPM1 prom inh, LMP1 NFkB inh)
CC[C@H]1OC(=O)[C@H](C)[C@@H](O[C@H]2C[C@@](C)(OC)[C@@H](O)[C@H](C)O2)[C@H](C)[C@@H](O[C@@H]2O[C@H](C)C[C@H](N(C)C)[C@H]2O)[C@](C)(O)C[C@@H](C)C(=NOCOCCOC)[C@H](C)[C@@H](O)[C@]1(C)O	LMP1 NFkB inh 54
CC(=O)N1CCN(c2ccc(S(=O)(=O)NCCN(C(C)C)C(C)C)cc2[N+](=O)[O-])CC1	none
COc1ccccc1C=NNC(=O)NN=Cc1ccccc1OC	none
O=C(/C=C/c1ccc(F)cc1)c1ccccc1Br	Peg3 promoter 104, CF NFkB inh 57
CCOc1ccc(/C=N/NC(=O)c2[nH]c3ccc(C)cc3c2C)cc1	none
CCCCCCN1C[C@@H](n2cc(-c3ccc(F)cc3)nn2)[C@H](O)C[C@@H]1c1ccc(Cl)cc1	Peg3 promoter 69, Shn3 inh set2 inconclusive (no result: TRPM1 prom inh)
CC(C(Sc1ccccc1N)c1ccccc1)[N+](=O)[O-] (stereo not drawn)	TRPM1 prom inh 71.0
O=C(O)c1cccnc1	LMP1 NFkB inh 85
COc1ccc2c(c1)Cc1cc(NC(=O)c3ccccc3-c3ccccc3C(=O)O)ccc1-2	none (no result: TRPM1 prom inh)
COc1ccc(C(=O)/C=C/C(=O)N(Cc2ccccc2OC)C(C(=O)NC2CCCCC2)c2ccncc2)c(O)c1 (stereo not drawn)	none
CC(C)(C)c1ccc(CC(=O)N2CCC2(C)C(=O)NS(=O)(=O)c2ccc(Cl)cc2)cc1 (stereo not drawn)	none (no result: TRPM1 prom inh, LMP1 NFkB inh)
OC[C@H]1O[C@@H](n2cnc3c(NCc4ccco4)ncnc32)[C@H](O)[C@@H]1O	TRPM1 prom inh 66
COc1cccc2c1C(=O)C=C(C)C2=O	TRPM1 prom inh inconclusive, CF NFkB inh 58
Oc1ccc(/C=N/Nc2ccnc3cc(Cl)ccc23)c(O)c1O	none
CSc1ncnc2c1ncn2CCCN1CCN(c2ccccn2)CC1	none (no result: TRPM1 prom inh)
CC(C)(C=O)C1=CC(=O)c2ccccc2C1=O	Peg3 promoter 108
O=C(NCc1cccnc1)c1cc(C2CCCCN2S(=O)(=O)c2cccs2)on1 (stereo not drawn)	none (no result: TRPM1 prom inh, LMP1 NFkB inh)
Cc1ccc2c(c1)c(C1=c3ccccc3=NC1=O)c(O)n2C	Shn3 inh set2 96, CF NFkB inh 53
COc1ccc(NC(=O)Nc2ccc(F)c(F)c2)c(OC)c1	TRPM1 prom inh 74.0, LMP1 NFkB inh 66.9
COc1ccccc1N(C)S(=O)(=O)c1ccc(C(=O)Nc2cc(F)ccc2C)cc1	Shn3 inh set2 82.9
CCCCCCC#Cc1ccc2c(c1)COc1c3ccccc3nn1-2	Shn3 inh set2 89.9
O=C(CCSc1ccccc1)Nc1nc2c(s1)COc1ccccc1-2	Peg3 promoter 54
CCc1ccc(-c2nc(CS(=O)CC(=O)NCc3ccccc3)c(C)o2)cc1 (stereo not drawn)	Peg3 promoter 53
CCN1CCN(C2=C(NS(=O)(=O)c3ccc(Br)cc3)C(=O)c3ccccc3C2=O)CC1	TRPM1 prom inh 90
COc1ccc(N2CCN(C(=O)Cn3ncc4c([nH]c5ccccc54)c3=O)CC2)cc1	Peg3 promoter 52.7
C#CCNC(=O)c1ccc2sc([C@@H]3O[C@H](CO)[C@H](O)[C@H](O)[C@H]3O)nc2c1	none (no result: TRPM1 prom inh, LMP1 NFkB inh)
Cc1ccc(N=Cc2cc(Cl)cc(Cl)c2O)nc1	none
CCCCNc1c(-c2ccc(OC)c(SC3CCCCC3)c2)nc2cnccn12	Peg3 promoter 68
CCOc1ccc(C2NC(=O)NC(C)=C2C(=O)OCc2ccccc2)cc1 (stereo not drawn)	none
